# Measured values published in PubChem BioAssay (Tox21).
# The source made the active and inactive calls. Where a call stands in place of a potency, no number is given. Calls come from the whole dose curve; as a rule, active = well fitted activation curve with a large enough effect in the repeat runs; inconclusive = weak or mixed curves; inactive = flat fitted curve, though single readings scatter.
# Target: KiSS-1 receptor (Homo sapiens) (UniProt Q969F8)
# Experiment: Human kisspeptin (KISS1R) small molecule agonists, calcium flux assay in KISS1R-HEK293 cells (AID 1920064)
# Settings: KISS1R-HEK293, calcium flux fluorescence, agonist; series mostly up to 76.8 µM
# Description: National Center for Advancing Translational Sciences [NCATS]
# Division of Preclinical Innovation [DPI]
# U.S. Environmental Protection Agency [EPA]
# National Institutes of Environmental Health Sciences [NIEHS]
# National Toxicology Program [NTP]
# U.S. Food and Drug Administration [FDA]
# Kisspeptin and its receptor KISS1R play key roles in mammalian reproduction due to their involvement in the onset of puberty and control of the hypothalamic-pituitary-gonadal axis such as regulates GnRH release from the hypothalamus. The kisspeptin/KISS1R system also plays a direct role in peripheral organs (including the ovary, testis, uterus, and placenta) and is implicated in reproductive diseases such as miscarriage and polycystic ovary syndrome (PCOS). Abnormal KISS1R activity is associated with abnormal puberty, infertility, endometriosis, and hormone-dependent tumors. The KISS1 receptor (KISS1R, also called GPR54), a G-protein-coupled receptor (GPCR), acts (through phospholipase C) to increase intracellular inositol trisphosphate and then release intracellular calcium stores. Cell-based KISS1R-HEK293 assay is using HEK293 cells that have been genetically engineered to express the human KISS1R, which activity can be measured by calcium signaling. A compound/drug can activate (agonist) KISS1R that can be monitored by levels of intracellular calcium.
# KISS1R-HEK293 cells developed by Codex Corp contain human KISS1R gene, which was stably integrated into HEK 293 cells. The compound activation can be detected by fluorescence intensity via calcium flux assay. This cell line has been used to screen the Tox21 10K compound library to identify agonists of KISS1R.
# KISS1R-Hek293 cells were dispensed at 1500 cells/4uL/well in 1536-well black wall/clear bottom plates using a multidrop dispenser. After the assay plates were incubated at a 37 C/5% CO2 incubator for 18 hours, 4 microL of Calcium Dye Solution was added to each well. The plates were incubated at 37 C for 1 hour. And then 23 nL of compounds dissolved in DMSO, positive controls, or DMSO only was transferred to the assay plate by a pin tool station. The fluorescence intensity in the plates was measured using FDSS 7000EX kinetic plate reader with a filter set of Ex/Em=480/540 for 3 min at 1 sec intervals. Each test compound was measured at 15 concentrations and in triplicates.
# KiSS-1 receptor (Homo sapiens), sequence (Q969F8 whole entry, looked up): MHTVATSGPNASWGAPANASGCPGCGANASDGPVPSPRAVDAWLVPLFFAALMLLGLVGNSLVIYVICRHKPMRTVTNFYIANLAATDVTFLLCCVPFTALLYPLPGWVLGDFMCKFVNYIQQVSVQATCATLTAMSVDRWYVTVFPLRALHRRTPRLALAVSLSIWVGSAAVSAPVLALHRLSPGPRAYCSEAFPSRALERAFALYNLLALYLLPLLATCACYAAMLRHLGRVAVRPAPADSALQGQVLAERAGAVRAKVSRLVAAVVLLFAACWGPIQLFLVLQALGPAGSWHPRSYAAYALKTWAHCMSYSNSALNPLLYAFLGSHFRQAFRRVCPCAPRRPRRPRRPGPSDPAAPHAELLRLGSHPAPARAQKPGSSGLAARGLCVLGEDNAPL
row,Compound,Potency
1,NC1CCCCC1N (stereo not given),inactive
2,C=CCOc1cc(Cl)ccc1C(=O)NCCN(CC)CC,inactive
3,CC(C)c1ccccc1O,inactive
4,CC(C)(C)OCC1CO1 (stereo not given),inactive
5,CC(=O)NC(Cc1ccccc1)C(=O)O (stereo not given),inactive
6,CCCCCCCCCCCCCCC(=O)NC(CO)CCCCCCCCCCCCCC (stereo not given),inactive
7,Cn1cnc2c1c(=O)[nH]c(=O)n2C,inactive
8,Oc1ccc(C(c2ccc(O)cc2)C(Cl)(Cl)Cl)cc1,inactive
9,C=CC(C)(O)CC/C=C(\C)CC (stereo not given),inactive
10,COS(C)(=O)=O,inactive
11,CCC(=O)OCc1ccc(OC)cc1,inactive
12,Cc1c(C(=O)c2c[nH]n(C)c2=O)ccc(S(C)(=O)=O)c1C1=NOCC1,inactive
13,IC(I)I,inactive
14,O=C1OC(=O)c2ccccc21,inactive
15,CC(C)Oc1ccc2c(=O)c(-c3ccccc3)coc2c1,inactive
16,CCC(C(=O)OCCOCCN(CC)CC)c1ccccc1 (stereo not given),inactive
17,Nc1ccncc1N,inactive
18,CCCCCCCC/C=C\CCCCCCCC(N)=O,inactive
19,O=C1NC(c2ccccc2)(c2ccccc2)C(=O)N1COP(=O)(O)O,inactive
20,NCCCN1CCN(CCCN)CC1,inactive

row,Compound,Potency
1,C1COC1,inactive
2,O=C1C(O)=C(O)C(=O)C(O)=C1O,inactive
3,CCC(C)(C)C1CCC(OC)CC1 (stereo not given),inactive
4,Cc1ccccc1C,inactive
5,O=S(=O)(O)c1cccc2c(S(=O)(=O)O)cccc12,inactive
6,Cc1ccccc1C(=O)N1CC/C(=N\OS(=O)(=O)O)c2ccc(Cl)cc21,inactive
7,CCCCCC(=O)O[C@]1(C(C)=O)CC[C@H]2[C@@H]3CCC4=CC(=O)CC[C@]4(C)[C@H]3CC[C@@]21C,inactive
8,C[Si](C)O[Si](C)(C)O[Si](C)(C)O[Si](C)C,inactive
9,OCC(O)CN1CCN(c2ccccc2)CC1 (stereo not given),inactive
10,CCC(CO)CO,inactive
11,CC(C)(C)NC(=O)[C@@H]1CN(Cc2cccnc2)CCN1C[C@@H](O)C[C@@H](Cc1ccccc1)C(=O)N[C@H]1c2ccccc2C[C@H]1O,inactive
12,[Cl][In]([Cl])[Cl],inactive
13,CC(C)(C)c1ccc(C=O)cc1,inactive
14,CCOc1ccccc1OCC,inactive
15,COC(=O)/C=C(/C)N,inactive
16,O=C(CCCN1CCC(O)(c2cccc(C(F)(F)F)c2)CC1)c1ccc(F)cc1,inactive
17,C=C1[C@H]2CC[C@@H]3[C@H]2C(C)(C)CCC[C@]13C,inactive
18,CCC(C)SSC(C)CC (stereo not given),inactive
19,O=C(O)CNc1ccccc1,inactive
20,COc1cccc2c1C(=O)c1c(O)c3c(c(O)c1C2=O)C[C@@](O)(C(C)=O)C[C@@H]3O[C@H]1C[C@H](N)[C@H](O)[C@H](C)O1,inactive
